Test results taken from PubChem BioAssay AID1159580 (chemical genetic matrix, 2015).
The whole screen tested about 5,500 compounds, of which about 2,000 (36%) were called active. Not shown: some 18% with an inconclusive outcome. No stated cut-off is given here; in the data, active means normalized growth mostly below about 0.91 (no sharp cut-off); inconclusive means no clear call, values can overlap the other calls; inactive means mostly above about 0.92. The list shows a part of the results.

Assay: chemical genetic growth profiling, strain panel (AID 1159580);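 further: tested at 20 µM; growth read once vehicle control cultures reached saturation at 30 °C; 1 = growth at the plate median or of vehicle wells; lower values mean less growth of the strain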
Settings: S. cerevisiae deletion strains, growth OD

Measured: normalized growth

Cc1c(C(=O)N2CCCCC2)cc(-c2ccccc2)n1-c1ccccc1
active: locus YHR030C, strain SLT2, hits give low values 0.676 | locus YLR113W, strain HOG1, hits give low values 0.787 | locus YPL256C, strain CLN2, hits give low values 0.8
inactive: locus YAR019C, strain CDC15, hits give low values 0.964 | locus YBL105C, strain PKC1, hits give low values 0.975 | locus YBR135W, strain CKS1, hits give low values 0.969 | locus YBR136W, strain MEC1, hits give low values 0.969 | locus YBR160W, strain CDC28, hits give low values 0.959 | locus YDL017W, strain CDC7, hits give low values 0.973 | locus YDL028C, strain MPS1, hits give low values 0.946 | locus YDL101C, strain DUN1, hits give low values 0.969 | locus YDL108W, strain KIN28, hits give low values 0.968 | locus YDL132W, strain cdc53, hits give low values 0.973 | locus YDL214C, strain PRR2, hits give low values 0.908 | locus YDR052C, strain DBF4, hits give low values 0.983 | locus YDR054C, strain cdc34, hits give low values 0.968 | locus YDR226W, strain ADK1, hits give low values 0.962 | locus YDR477W, strain SNF1, hits give low values 0.908 | locus YER123W, strain YCK3, hits give low values 0.896 | locus YER133W, strain GLC7, hits give low values 0.924 | locus YFL009W, strain cdc4, hits give low values 0.952 | locus YFL029C, strain CAK1, hits give low values 0.967 | locus YFR003C, strain YPI1, hits give low values 0.976 | locus YFR019W, strain FAB1, hits give low values 0.944 | locus YFR028C, strain CDC14, hits give low values 0.968 | locus YGR040W, strain KSS1, hits give low values 0.897 | locus YGR052W, strain FMP48, hits give low values 0.947 | locus YGR092W, strain DBF2, hits give low values 0.855 | locus YHR079C, strain IRE1, hits give low values 0.822 | locus YHR082C, strain KSP1, hits give low values 0.901 | locus YHR205W, strain SCH9, hits give low values 0.828 | locus YIL147C, strain SLN1, hits give low values 0.951 | locus YJL095W, strain BCK1, hits give low values 0.837 | locus YJL128C, strain PBS2, hits give low values 0.922 | locus YJL157C, strain FAR1, hits give low values 0.933 | locus YJR016C, strain ILV3, hits give low values 0.975 | locus YJR066W, strain TOR1 (second series), hits give low values 0.912 | locus YJR066W, strain TOR1, hits give low values 0.843 | locus YKL048C, strain ELM1, hits give low values 0.928 | locus YKL067W, strain YNK1, hits give low values 0.916 | locus YKL101W, strain HSL1, hits give low values 0.884 | locus YKL193C, strain SDS22, hits give low values 0.969 | locus YKL203C, strain TOR2, hits give low values 0.981 | locus YLR133W, strain CKI1, hits give low values 0.921 | locus YLR403W, strain SFP1, hits give low values 0.905 | locus YML070W, strain DAK1, hits give low values 0.898 | locus YMR001C, strain CDC5, hits give low values 0.944 | locus YMR205C, strain PFK2 (second series), hits give low values 0.934 | locus YMR277W, strain FCP1, hits give low values 0.943 | locus YNL006W, strain LST8, hits give low values 0.965 | locus YNL020C, strain ARK1, hits give low values 0.921 | locus YNL161W, strain CBK1, hits give low values 0.972 | locus YNL183C, strain NPR1, hits give low values 0.942 | locus YNL207W, strain RIO2, hits give low values 0.974 | locus YNL222W, strain SSU72, hits give low values 0.949 | locus YNL307C, strain MCK1 (second series), hits give low values 0.881 | locus YOL078W, strain AVO1, hits give low values 0.974 | locus YOL136C, strain PFK27, hits give low values 0.88 | locus YOR061W, strain CKA2, hits give low values 0.918 | locus YOR119C, strain RIO1, hits give low values 0.932 | locus YOR231W, strain MKK1, hits give low values 0.823 | locus YOR329C, strain SCD5, hits give low values 0.977 | locus YPL031C, strain PHO85, hits give low values 0.891 | locus YPL153C, strain RAD53, hits give low values 0.91 | locus YPL204W, strain HRR25, hits give low values 0.899 | locus YPL209C, strain IPL1, hits give low values 0.974 | locus YPR025C, strain CCL1, hits give low values 0.981 | locus YPR106W, strain ISR1, hits give low values 0.958 | locus YPR111W, strain DBF20, hits give low values 0.94 | strain NNK1, hits give low values 0.962 | strain TSCII, hits give low values 0.96
